# According to PubChem BioAssay (NCATS):
# Several values for one entry are separate records, joined by “and”; a condition that tells them apart may be missing. Identical values can stand only once. Inconclusive results are not listed. A call without a number means that no potency is given here. Unmarked numbers belong to inactive results. Activity calls are given as the source filed them. Unless noted, the call rests on the fitted dose curve; in most records, active means well fitted curve in the direction sought with a large enough effect; inconclusive means small, poorly fitted or top-dose-only effect, or another doubt; inactive means no such curve, though single readings can be large; an effect the other way counts as inactive or inconclusive.
# What was measured:
# [1] = target: Cellular tumor antigen p53 (Homo sapiens) (UniProt P04637); test: Primary qHTS for small molecule compounds that upregulate eGFP-tagged delta133p53alpha (in N-terminal) cells. (AID 2060322); settings: NCI-H358 eGFP-delta133p53alpha fluorescence, 24 h; activation: stronger effect = higher value; further: nearly all actives have a fitted effect of over 75% in size; further: potency means the concentration at half of the fitted maximal effect;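 on activation: cells pre-induced with doxycycline then dosed without doxycycline; series mostly up to about 56 µM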
# Sequence of Cellular tumor antigen p53 (Homo sapiens) (P04637 whole entry, looked up): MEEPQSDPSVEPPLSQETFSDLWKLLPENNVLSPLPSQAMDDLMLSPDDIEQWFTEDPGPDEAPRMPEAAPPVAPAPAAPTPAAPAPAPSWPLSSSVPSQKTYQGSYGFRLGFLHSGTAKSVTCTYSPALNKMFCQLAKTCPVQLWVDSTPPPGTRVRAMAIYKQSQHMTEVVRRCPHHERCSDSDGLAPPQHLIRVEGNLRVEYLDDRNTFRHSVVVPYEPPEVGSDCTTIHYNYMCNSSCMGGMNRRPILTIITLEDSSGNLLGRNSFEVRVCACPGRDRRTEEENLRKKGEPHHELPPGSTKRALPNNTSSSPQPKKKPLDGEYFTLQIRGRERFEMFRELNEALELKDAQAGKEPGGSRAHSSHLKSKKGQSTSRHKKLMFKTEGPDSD
# Procedure, shortened: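 NCI-H358 cells pre-induced 24 h with 10 ng/ml doxycycline for eGFP-delta133p53alpha, plated dox-free and exposed 24 h at 37C to titrated compounds. Fixed, Hoechst-stained; gated GFP peak intensity by laser scanning cytometry, normalized to DMSO (0%) and 57.5 uM 5-azacytidine (100%).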
# [2] = target: Cellular tumor antigen p53 (Homo sapiens) (UniProt P04637); test: Primary qHTS for small molecule compounds that upregulate eGFP-tagged delta133p53alpha (in C-terminal) cells. (AID 2060324); further: potency means the concentration at half of the fitted maximal effect
# Procedure, shortened: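 Concentration-response screen: compounds titrated onto pre-induced NCI-H358 D133p53a-eGFP cells, incubated one day, fixed with 3.5% PFA. Per-cell GFP peak intensity was gated, then normalized against intraplate controls.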
# [3] = target: Aldehyde dehydrogenase, mitochondrial (Homo sapiens) (UniProt P05091); test: qHTS for Inhibitors of the Aldehyde Dehydrogenase Family (ALDH2) Validation screens (AID 2061302; active means well fitted inhibition curve with a large enough effect; title and protocol of this record describe different tests)
# [4] = target: Retinaldehyde dehydrogenase 3 (Homo sapiens) (UniProt P47895); test: qHTS for Inhibitors of the Aldehyde Dehydrogenase Family (ALDH1A3) Validation screen (AID 2061312); further: nearly all actives have a fitted effect of over 45% in size
# [5] = BET inhibitor-based combinations targeting novel dependencies in MECOM-rearranged (r) AML: MV-4-11 cell line (AID 2202233); further: nearly all actives have a fitted effect of over 45% in size; further: potency means the concentration at half of the fitted maximal effect
# Procedure, shortened: (§1)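 Each compound is tested in an 11-point concentration series against 500 seeded cells/well for 48 hr. The luminescent viability signal is normalized to DMSO and blank wells, then reduced to AUC and a cell-line-centred Z-AUC.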
# [6] = BET inhibitor-based combinations targeting novel dependencies in MECOM-rearranged (r) AML: SET-2 cell line (AID 2202231); settings: SET-2 AML cells viability, CellTiter-Glo luminescence, 48 h; viability: stronger effect = lower value, concentration not given here; further: nearly all actives have a fitted effect of over 35% in size; further: potency means the concentration at half of the fitted maximal effect
# Procedure, shortened: (§2)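 A 48 hr incubation preceded viability reading by CellTiter-Glo, with 15 min room-temperature development. Dose series had 11 points; normalization used DMSO and empty wells; AUC was computed and mean-centered per line as Z-AUC.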
# [7] = BET inhibitor-based combinations targeting novel dependencies in MECOM-rearranged (r) AML: OCI-AML3 cell line (AID 2202232); settings: Potency: OCI-AML3 viability; further: nearly all actives have a fitted effect of over 35% in size; further: potency means the concentration at half of the fitted maximal effect
# Procedure, shortened: as §2
# [8] = BET inhibitor-based combinations targeting novel dependencies in MECOM-rearranged (r) AML: HNT-34 cell line (AID 2202234); further: nearly all actives have a fitted effect of over 35% in size; further: potency means the concentration at half of the fitted maximal effect
# Procedure, shortened: as §1
# [9] = BET inhibitor-based combinations targeting novel dependencies in MECOM-rearranged (r) AML: UCSD-AML1 cell line (AID 2202235); further: nearly all actives have a fitted effect of over 40% in size; further: potency means the concentration at half of the fitted maximal effect
# Procedure, shortened: as §1
# [10] = BET inhibitor-based combinations targeting novel dependencies in MECOM-rearranged (r) AML: AML-191 cell line (AID 2202236; further: nearly all actives have a fitted effect of over 35% in size; further: potency means the concentration at half of the fitted maximal effect)
# Procedure, shortened: as §2
# [11] = BET inhibitor-based combinations targeting novel dependencies in MECOM-rearranged (r) AML: AML-194 cell line (AID 2202237; further: nearly all actives have a fitted effect of over 40% in size; further: potency means the concentration at half of the fitted maximal effect)
# Procedure, shortened: as §2
# [12] = target: Aldehyde dehydrogenase 1A1 (Homo sapiens) (UniProt P00352); test: qHTS for Inhibitors of the Aldehyde Dehydrogenase Family (ALDH1A1) Confirmatory screens (AID 2061316); further: nearly all actives have a fitted effect of over 65% in size
# [13] = target: Retinaldehyde dehydrogenase 3 (Homo sapiens) (UniProt P47895); test: qHTS for Inhibitors of the Aldehyde Dehydrogenase Family (ALDH1A3) Primary screen (AID 2061315)
Structure (SMILES),activation [1],Potency [2],Potency [3],Potency [4],Potency [5],viability [6] [%],Potency [7],Potency [8],Potency [9],Potency [10],Potency [11],Potency [12],Potency [1],Potency [13],Potency [6]
CC#C[C@]1(O)CC[C@H]2[C@@H]3CCC4=CC(=O)CCC4=C3[C@@H](c3ccc(N(C)C)cc3)C[C@@]21C,7.02%,inactive,inactive,inactive,23.5 µM (active),–,–,–,–,–,–,–,–,–,–
NC(=O)OCC(COC(N)=O)c1ccccc1,-10.4% and 18.4% and 1.5%,inactive,inactive,–,inactive,119,inactive,inactive,inactive,inactive,inactive,–,–,–,–
NCCc1cnc[nH]1,-5.21% and -25.1% and -31.8%,inactive,inactive,–,8.33 µM (active),93.4,inactive,–,–,inactive,inactive,–,–,–,–
Nc1nc(N)c2nc(CNc3ccc(C(=O)NC(CCC(=O)O)C(=O)O)cc3)cnc2n1 (configuration not stated),25.1% and -8.03%,inactive,inactive,–,inactive,90.9,inactive,–,–,inactive,inactive,–,–,–,–
CC(C)c1ccc2c(c1)c(SC(C)(C)C)c(CC(C)(C)C(=O)O)n2Cc1ccc(Cl)cc1,10.9% and -49%,inactive,inactive,inactive,20.9 µM (active),–,20.9 µM (active),23.5 µM (active),inactive,20.9 µM (active),–,–,–,–,–
CCCc1c(OCCCOc2ccc(OCC(=O)O)cc2)ccc(C(C)=O)c1O,-13.9%,inactive,inactive,inactive,inactive,–,–,inactive,–,inactive,inactive,–,–,–,–
NC(N)=NC(=O)c1nc(Cl)c(N)nc1N,11.3% and -28.8% and -10.6%,inactive,inactive,inactive,13.5 µM (active),–,9.59 µM (active),–,30.3 µM (active),–,–,–,–,–,–
O=C1NC(c2cccc([N+](=O)[O-])c2)=CCN1c1ccccc1O,5.67% and -12.4%,inactive,inactive,–,–,–,–,–,–,–,–,inactive,–,–,–
Cn1ccc2cc3c(cc21)CCN3C(=O)Nc1cccnc1,20.1% and 12% and -55.1%,inactive,inactive,–,–,105,–,–,inactive,inactive,inactive,–,–,–,–
CC[C@@]1(O)C(=O)OCc2c1cc1n(c2=O)Cc2cc3c(CN(C)C)c(O)ccc3nc2-1,–,6.75 µM (active),inactive,–,0.0118 µM (active),–,0.0186 µM (active),0.0083 µM (active),0.0166 µM (active),–,–,–,24.6 µM (active) and 3.38 µM (active),inactive,0.0372 µM (active)
C[C@]12CC[C@@H]3c4ccc(O)cc4CC[C@H]3[C@@H]1CC[C@@H]2O,63.8%,inactive,inactive,inactive,–,–,–,–,14.8 µM (active),16.6 µM (active),23.5 µM (active),–,–,–,–
CCN(CC)CCn1c(=O)c(Cc2ccc(OC)cc2)nc2ccccc21,3.86% and 2.44%,inactive,inactive,–,inactive,107,inactive,inactive,inactive,inactive,–,–,–,–,–
NC(=O)c1ncn([C@@H]2O[C@H](CO)[C@@H](O)[C@H]2O)n1,6.69% and -41.3%,inactive,inactive,inactive,23.5 µM (active),–,–,16.6 µM (active),18.6 µM (active),–,–,–,–,–,–
O=C(c1ccc(OCCN2CCCCC2)cc1)c1c(-c2ccc(O)cc2)sc2cc(O)ccc12,20.9% and -56%,inactive,inactive,inactive,18.6 µM (active),–,11.8 µM (active),–,inactive,–,20.9 µM (active),–,–,–,–
COc1ccccc1N1CCN(CC(O)COc2cccc3ccccc23)CC1 (configuration not stated),17.1% and 24.3% and -36.9%,inactive,inactive,–,14.8 µM (active),–,–,–,5.25 µM (active),9.34 µM (active),–,–,–,–,13.2 µM (active)
CC[N+](CC)(CC)CCOc1cccc(OCC[N+](CC)(CC)CC)c1OCC[N+](CC)(CC)CC,-9.51% and 5.08% and -25.7%,inactive,inactive,–,inactive,–,inactive,inactive,inactive,inactive,inactive,–,–,–,–
